Out of some 1,300 compounds screened, about 380 (29%) were called active. About 37% were inconclusive and are not listed. This is one part of the list. Values without a mark were called inactive. The call rests on the fitted dose curve; in most records, active means well fitted inhibition curve with a large enough effect; inconclusive means small, poorly fitted or top-dose-only effect; inactive means flat fitted curve, though single readings scatter.
target: Thyrotropin receptor (Homo sapiens) (UniProt P16473); assay: qHTS for antagonists of the Thyroid Stimulation Hormone Receptor: Hit Validation in Primary Screen; conditions: TSHR-expressing cells, cAMP antagonist mode; series mostly up to 58 µM; activity change, negative = inhibition: at the top concentration; further: nearly all actives have a fitted effect of over 80% in size;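 on activity change, negative = inhibition: cAMP by competitive HTRF where cellular cAMP lowers the 665 nm FRET signal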
Sequence (P16473 whole entry, looked up): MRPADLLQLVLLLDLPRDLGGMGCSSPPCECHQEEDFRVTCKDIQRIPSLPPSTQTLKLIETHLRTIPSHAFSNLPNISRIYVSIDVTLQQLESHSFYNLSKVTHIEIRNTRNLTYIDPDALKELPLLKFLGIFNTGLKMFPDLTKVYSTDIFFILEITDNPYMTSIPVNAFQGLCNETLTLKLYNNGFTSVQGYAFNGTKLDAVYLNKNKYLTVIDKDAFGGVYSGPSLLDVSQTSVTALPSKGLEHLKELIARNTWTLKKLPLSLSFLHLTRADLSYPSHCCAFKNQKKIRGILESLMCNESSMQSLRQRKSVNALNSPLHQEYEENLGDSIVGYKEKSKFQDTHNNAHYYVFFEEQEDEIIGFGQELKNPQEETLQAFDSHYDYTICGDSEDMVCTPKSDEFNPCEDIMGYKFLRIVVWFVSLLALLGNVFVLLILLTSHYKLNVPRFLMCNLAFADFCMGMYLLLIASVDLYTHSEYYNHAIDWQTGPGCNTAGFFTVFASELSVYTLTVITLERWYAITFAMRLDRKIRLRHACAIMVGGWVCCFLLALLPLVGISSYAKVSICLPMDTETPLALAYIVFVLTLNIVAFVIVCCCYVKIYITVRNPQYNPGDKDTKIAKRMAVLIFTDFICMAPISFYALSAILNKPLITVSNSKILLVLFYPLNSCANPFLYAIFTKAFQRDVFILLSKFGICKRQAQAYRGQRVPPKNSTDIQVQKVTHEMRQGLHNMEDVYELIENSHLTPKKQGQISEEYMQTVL
Procedure, shortened: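 TSHR-expressing cells were pretreated with compound, then stimulated with TSH at EC80 (4nM final) for 2 hours at 37 deg C. Cellular cAMP measured by competitive HTRF (anti-cAMP cryptate, cAMP-d2) after 30 min at room temperature.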
On the % scale 0 is the no-effect control and ±100 the full control effect; potency means the concentration at half of the fitted maximal effect.

Row | SMILES | Potency | activity change, negative = inhibition [%]
1 | O=[N+]([O-])c1cc(Br)c(O)c(/C=N/Nc2nc3ccccc3s2)c1 | 2.39 µM (active) | 
2 | Cc1ccc(S(=O)(=O)Oc2ccc(/C=C(/NC(=O)c3ccccc3)C(=O)Nc3ccccc3)cc2)cc1 |  | -1.41
3 | O=C(c1ccc2c(=O)n(Cc3ccc4c(c3)OCO4)c(=S)[nH]c2c1)N1CCCCC1 |  | -8.61
4 | CS(=O)c1ccc(-n2c(=O)n(Cc3ccccc3)c(=O)c3[nH]cnc32)cc1 (stereo unspecified) |  | -2.3
5 | O=C(Nc1nnc(C(F)(F)F)s1)c1ccc(Br)s1 | 10.7 µM (active) | 
6 | Cn1c(N=Nc2ccc(N3CCOCC3)cc2)[n+](C)c2ccccc21 | 12 µM (active) | 
7 | COC(=O)c1sc(-c2ccc(C(C)(C)C)cc2)cc1NC(=O)/C=C/C(=O)O | 26.9 µM (active) | 
8 | O=C(NC(Nc1nc2ccc([N+](=O)[O-])cc2s1)(C(F)(F)F)C(F)(F)F)c1ccccc1 | 0.953 µM (active) | 
9 | CSc1nc(N)nc(SCC(=O)Nc2ccc(Cl)cc2)c1C#N | 30.1 µM (active) | 
10 | O=C(O)c1ccc(S(=O)(=O)N(Cc2ccccc2)Cc2ccccc2)cc1 |  | -7.63
11 | Brc1ccc(CNc2ccc3ncccc3c2)cc1 | 23.9 µM (active) | 
12 | Nc1ccc(C(=O)NC2CCSc3ccccc32)cc1[N+](=O)[O-] (stereo unspecified) |  | -14.1
13 | CCCCN1C(=O)c2ccc(C(=O)Nc3ccc(C)c(S(=O)(=O)N(C)C)c3)cc2C1=O | 23.9 µM (active) | 
14 | C=CC(C)(C)c1c2occc2c(O)c2ccc(=O)oc12 | 16.9 µM (active) | 
15 | Cc1cccc(OC2CCN(Cc3nc(CC4CC4)no3)CC2)c1 |  | -10.7
16 | c1ccc2c(CSc3ncnc4nc[nH]c34)cccc2c1 | 30.1 µM (active) | 
17 | COc1ccc(N2CCN(c3ncnc4sc(C(=O)NCC5CCCO5)c(C)c34)CC2)cc1 (stereo unspecified) |  | -1.12
18 | C=CCOc1c(Cl)cc(CNc2ccc(N(C)C)cc2)cc1OC |  | -6.8
19 | CC1=C(C(=O)OC(C)(C)C)C(c2ccc3ccccc3c2)NC(=O)N1C (stereo unspecified) |  | -4.32
20 | Cc1ccc(S(=O)(=O)N(CC(=O)NCc2ccccn2)c2ccc(Cl)cc2)cc1 |  | -3.4
21 | CC(C)Oc1ccc(C(=O)NCCNC(=O)c2ccco2)cc1 |  | -4.87
22 | O=[N+]([O-])c1ccc(N=Nc2c(Cl)cc(O)cc2Cl)cc1 | 1.51 µM (active) | 
23 | COc1ccc(NC(=O)Cn2nnc(C(=O)NCc3cccs3)c2N)c(OC)c1 |  | -0.749
24 | O=C(Nc1ccccc1C(=O)N1CCN(c2cccc(Cl)c2)CC1)C1=CSCCO1 |  | -14.7

Row | SMILES | Potency | activity change, negative = inhibition [%]
25 | CC(C)NC(=O)COc1coc(CN2CCN(c3ccccc3F)CC2)cc1=O |  | -7.58
26 | COc1ccc2nc(NC(=O)c3ccccc3[N+](=O)[O-])sc2c1 |  | -12.5
27 | Cc1ccc(S(=O)(=O)NC(=O)Nc2ccc(N(C)C)cc2)cc1 | 30.1 µM (active) | 
28 | COc1ccc(CCNC(=O)c2ccc(Cl)c(S(=O)(=O)N3CCCCCC3)c2)cc1 | 16.9 µM (active) | 
29 | C=CS(=O)(=O)c1sc(Cl)c(N2CCOCC2)c1[N+](=O)[O-] | 26.9 µM (active) | 
30 | Cn1c(N)c(Sc2ccccc2[N+](=O)[O-])c(=O)n(C)c1=O |  | -4.78
31 | CCOc1ccccc1NC(=O)C(NCCc1ccc(OC)cc1)c1ccccc1 (stereo unspecified) |  | -6.08
32 | COc1ccc(CCNc2ncnc3c2[nH]c2cc(OC)c(OC)cc23)cc1OC |  | -12.4
33 | Cc1cc(C(=O)CSc2nc3ccccc3[nH]2)c(C)n1CC1CCCO1 (stereo unspecified) | 21.3 µM (active) | 
34 | COc1ccc(CCNc2ncnc3sc(C)cc23)cc1OC | 19 µM (active) | 
35 | COc1ccc(-c2cn(CCCOCc3ccccc3)nn2)cc1 |  | -4.03
36 | COc1cccc(N2CCN(c3ncnc4c3cnn4-c3ccc(C)cc3C)CC2)c1 | 10.7 µM (active) | 
37 | COc1ccc(CC(=O)Nc2cccc(-c3nnc(-c4cccc(C)c4)o3)c2)cc1OC | 4.26 µM (active) | 
38 | COCC(C)NC(=O)C1c2ccccc2Oc2ccccc21 (stereo unspecified) |  | -5.99
39 | Cc1c(N=Nc2c(-c3ccc([N+](=O)[O-])cc3)[nH]n(C(N)=S)c2=O)cccc1[N+](=O)[O-] | 3.79 µM (active) | 
40 | COc1ccc(NC(=O)c2ccc3ccccc3n2)cc1S(=O)(=O)Nc1ccccc1Cl |  | -2.39
41 | CC(C)OCCCn1c(=O)c2ccccc2n2c(CCC(=O)NC3CCN(Cc4ccccc4)CC3)nnc12 |  | -5.01
42 | O=C(NCc1cccnc1)c1nc(-c2ccccc2)n(-c2ccccc2)n1 |  | -7.43
43 | CCN(c1ccc(OC)cc1)S(=O)(=O)c1cc(-c2cc(C)no2)ccc1C(C)C |  | -9.45
44 | Nc1nc(SCC(=O)NCC2CCCO2)[nH]c(=O)c1NC(=O)c1ccc(F)c(F)c1 (stereo unspecified) |  | -3.95
45 | CC[n+]1c(/C=C/c2ccc(N(C)C)cc2)ccc2ccccc21 | 26.9 µM (active) | 
46 | CCc1cc(CNC(=O)CC2C(=O)NCCN2Cc2ccc(-c3ccccc3)cc2)on1 (stereo unspecified) |  | -10.3
47 | CCc1ccc(/C=C/C(=O)c2cc(Br)ccc(=O)c2O)cc1 | 9.53 µM (active) | 
48 | CC(=O)N/N=C\c1ccccc1OC/C=C/c1ccccc1 |  | -2.79

Row | SMILES | Potency | activity change, negative = inhibition [%]
49 | COc1cccc(OC)c1C(=O)Nc1sc2c(c1C#N)CCC2 |  | -8.84
50 | COc1ccc(N(CC(=O)Nc2cc(Cl)ccc2OC)S(=O)(=O)c2c(C)noc2C)cc1 |  | -11.3
51 | COC(=O)c1sc(NC(=O)C(C)C)c(C(=O)OC)c1C |  | -4.29
52 | O=C(NC(=S)Nc1ccc(C(=O)N2CCOCC2)cc1)c1ccc([N+](=O)[O-])cc1 |  | -4.55
53 | Cc1ccc2c(c1)[nH]c1c(N3CCN(Cc4ccccc4)CC3)ncnc12 | 30.1 µM (active) | 
54 | CC(=O)N1c2ccc(S(=O)(=O)N3CCC(C(=O)NC4CCCCC4C)CC3)cc2CC1C (stereo unspecified) |  | -8.1
55 | CNc1c(NC(=O)c2ccc3c(c2)OCO3)c(=O)oc2ccccc12 |  | -2.71
56 | COc1ccc(NC2CCCN(C(=O)CCc3cccc(F)c3)C2)cc1 (stereo unspecified) |  | -4.72
57 | Cc1cc2c(NCCc3ccccc3)ncnc2s1 | 23.9 µM (active) | 
58 | COc1ccccc1N1CCN(C(=O)CCC(=O)N2CCN(c3ccc(F)cc3)CC2)CC1 |  | -12.6
59 | O=C1CSc2nc3ccccc3n21 |  | -1.58
60 | Cc1ccccc1N1CCN(C2CCCN(C(=O)c3cnsn3)C2)CC1 (stereo unspecified) |  | -2.71
61 | CC(Oc1ccc(Cl)cc1Cl)c1nc(-c2ccc(NC(=O)c3cccnc3)cc2)no1 (stereo unspecified) | 21.3 µM (active) | 
62 | Cc1ccc(C(=O)Nc2cccc([N+](=O)[O-])c2)cc1S(=O)(=O)Nc1ccc(NC(=O)c2ccccc2)cc1 |  | -4.06
63 | COc1ccc(Nc2ccc([N+](=O)[O-])c3nonc23)c(OC)c1 |  | -3.05
64 | Cc1ccc(NC(=O)Cn2ncc3c([nH]c4ccccc43)c2=O)cc1Cl |  | -8.04
65 | Cc1cc(C)c2oc(C(=O)Nc3ccc(S(=O)(=O)Nc4nccc(C)n4)cc3)cc(=O)c2c1 |  | -4.03
66 | CCOC(=O)c1cccc(OCC(O)CNCCOc2ccccc2F)c1 (stereo unspecified) |  | -1.9
67 | Cc1ccc(S(=O)(=O)/N=C2/NC(=O)/C(=C\c3cc(Br)cc(Br)c3O)S2)cc1 | 15.1 µM (active) | 
68 | O=C(COc1ccc(Cl)cc1Cl)Nc1ccc(C(=O)Nc2ccccc2C(=O)O)cc1 | 23.9 µM (active) | 
69 | O=C(CN1C(=O)NC2(CCCCCC2)C1=O)N1CCC(Cc2ccccc2)CC1 | 21.3 µM (active) | 
70 | O=c1cc(-c2ccccc2)nc2c(-c3ccccc3)c(C(F)(F)F)[nH]n12 | 6.01 µM (active) | 
71 | CCC1Sc2ccc(S(=O)(=O)CCC(=O)Nc3ccccc3Cl)cc2NC1=O (stereo unspecified) |  | -11.6
72 | COC(=O)c1ccc(COc2cc(O)c3c(c2)OC(C)(C)CC3=O)cc1 | 30.1 µM (active) | 

Row | SMILES | Potency | activity change, negative = inhibition [%]
73 | COc1ccc(CNC(=O)CCS(=O)(=O)c2ccc3c(c2)CCN3C(C)=O)cc1 |  | -3.72
74 | N#Cc1c(F)cccc1N1CCN(Cc2ccc3c(c2)OCO3)CC1 |  | -2.54
75 | COc1cccc(OC)c1C(=O)Nc1ccc2c(c1)N(S(=O)(=O)c1cccs1)CCC2 |  | -6.48
76 | CC(C)Cc1nc2oc3c(Cl)ncnc3c2c2c1CCC2 | 23.9 µM (active) | 
77 | O=C(N/N=C/c1cccc(Oc2ccc([N+](=O)[O-])cc2[N+](=O)[O-])c1)c1cncc(Br)c1 | 30.1 µM (active) | 
78 | Cc1cccc2c1-c1sc(C(=O)NCCCN3CCCC(C)C3)cc1CO2 (stereo unspecified) |  | -9.68
79 | O=S(=O)(Nc1cc(Cl)ccc1-n1cncn1)c1cc(Br)ccc1Br | 15.1 µM (active) | 
80 | Cc1c(C(=O)OC/C(O)=C(\C#N)c2nc3ccccc3[nH]2)oc2ccc(Br)cc12 |  | -3.86
81 | CN(C)c1ccc(NC(=O)C2C3C=CC(C3)C2C(=O)O)cc1 (stereo unspecified) |  | -8.9
82 | N#Cc1c(Cl)nsc1NC(=O)c1ccccc1 | 7.57 µM (active) | 
83 | COc1ccc(C(CC(=O)N2CCOCC2)c2c(OC)cc(OC)c3c(-c4ccccc4)cc(=O)oc23)cc1 (stereo unspecified) |  | -7.58
84 | Oc1c(Cl)cc(Cl)c(Cl)c1Cc1c(O)c(Cl)cc(Cl)c1Cl | 2.13 µM (active) | 
85 | Clc1ccc(CSc2nnc(CNc3cccc(Cl)c3)o2)cc1 | 23.9 µM (active) | 
86 | O=C(CSc1ncnc2ccccc12)c1ccc2c(c1)OCCO2 | 26.9 µM (active) | 
87 | O=S(=O)(Nc1ccc2cn[nH]c2c1)c1cc(Br)ccc1Br | 21.3 µM (active) | 
88 | O=C(c1ccco1)N1CCN(c2ncnc3c2nnn3Cc2ccccc2Cl)CC1 | 30.1 µM (active) | 
89 | CCN(C(=O)CSc1nnc(CNc2cccc(OC)c2)n1C1CCCCC1)C1CCS(=O)(=O)C1 (stereo unspecified) |  | -3.31
90 | CC(CNC(=O)c1cc(COc2ccc3ncccc3c2)on1)c1ccccc1 (stereo unspecified) | 23.9 µM (active) | 
91 | Nc1c(C(=O)NCc2ccc3c(c2)OCO3)nnn1CC(=O)Nc1ccc(Br)cc1 |  | -2.74
92 | O=C(Nc1cccc(Cl)c1)c1cc(N=Nc2ccc([N+](=O)[O-])cc2Cl)ccc1O | 0.478 µM (active) | 
93 | CC(=O)Nc1nc(C)c(Oc2ccc(C)cc2)c(=O)[nH]1 |  | -4.18
94 | O=C(Nc1ccc2oc(-c3ccccc3F)nc2c1)c1ccc2c(c1)OCCO2 | 30.1 µM (active) | 
95 | CCc1ccc(N/C(SCc2cccc(F)c2)=C(/C#N)C(=O)NCc2ccco2)cc1 |  | -5.33
96 | C/C(=N\NC(=O)c1cccc(Cl)c1)C1C(=O)c2ccccc2C1=O | 12 µM (active) | 
